According to PubChem BioAssay AID624418 (National Center for Advancing Translational Sciences (NCATS), 2012):
In all, about 410,000 compounds went through this assay and about 530 (0.13%) were called active. Where a call stands in place of a potency, no number is given. Not shown: some 5% with an inconclusive outcome. For the sample, actives were picked, then their nearest neighbours and some compounds at random. Unmarked numbers belong to inactive results. Calls follow the shape of the dose curve; as a rule, active = well fitted inhibition curve with a large enough effect; inconclusive = small, poorly fitted or top-dose-only effect, or another doubt; inactive = no such curve, though single readings can be large or run the other way.

Assay: qHTS of GLP-1 Receptor Inverse Agonists: Cytotox Screen;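 also: loss of luciferase light is scored as toxicity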
Conditions: HEK293 cAMP-luciferase reporter cells, luminescence, 24 h; series mostly up to 38.3 µM
Text: The overall goal of this project was to develop a novel assay for discovering small molecule ligands for class B1 G protein-coupled receptors (GPCRs). Very few agonists (or inverse agonists) with generally weak activity for this entire group of physiologically important receptors are known to date. To establish proof-of-principle that this critical bottleneck can be overcome with a suitable screening approach, our studies focused on the class B1 receptor for glucagon-like peptide-1 (GLP-1R), a potential therapeutic target for diabetes and neurodegenerative disease.
The assay was developed using a cell-based functional readout. Toward this goal, stably transfected HEK293 cell clones were established that co-express (i) a cAMP-responsive luciferase reporter gene, and (ii) constitutively active GLP-1R that upon ligand interaction inhibit (inverse agonists) the luciferase activity. In addition, two control cell lines were developed: (i) one that express only the cAMP-responsive reporter gene to enable initial exclusion of GLP-1R independent effects of candidate probes; and (ii) one with the reported gene cloned with another constitutively active orphan receptor GPR119 to enable exclusion of GLP-1R independent inhibitor effects of candidate inverse agonists.
To that end, this assay was optimized for 1536-well format and screened against the MLSMR. Then the same collection was run in this cytotoxicity assay where inhibition was the undesired outcome.
NIH Molecular Libraries Probe Production Network [MLPCN]
NIH Chemical Genomics Center [NCGC]
PI Name: Martin Beinborn, Tufts Medical Center
Six ul of cell suspension (200 cells/uL in DMEM + 10% Nu serum + 1% pen-strep) is dispensed in a white solid 1536-well plate. The plates are incubated for 12 hours at 37 deg C at 5% CO2 followed by addition of 23 nL compounds. After 24 hr incubation at 37 deg C and 5% CO2, 3 uL of luciferase assay detection reagent is added. A luminescence read is obtained on the PerkinElmer Viewlux after 12 min incubation at room temperature.
Potency is read from the fitted curve at half-maximal effect.

| SMILES | Potency | activity change, negative = inhibition |
| --- | --- | --- |
| Cc1ccc(OC(=O)CSc2nnc(-c3cccs3)o2)cc1 | inactive |  |
| COc1ccc(NC(=O)Cn2c(=O)n(CCC(C)C)c(=O)c3cccnc32)cc1Cl | inactive |  |
| CCCCC(CC)CNC(=O)C1CCN(S(=O)(=O)c2cccc3nsnc23)CC1 (stereo not given) | inactive |  |
| Cc1nc(SCCOc2ccc(Cl)cc2)[nH]c(=O)c1Cc1ccccc1 | inactive |  |
| COc1ccccc1CNc1nc2ccc(Cl)cc2n2cnnc12 | inactive |  |
| COc1ccc(C(F)(F)F)cc1NC(=O)c1sc2nc(-c3cccs3)ccc2c1N | inactive |  |
| Cc1ccc(C(=O)Nc2ccccc2F)cc1S(=O)(=O)N1CCOCC1 | inactive |  |
| Cc1ccc2nc(COc3cccc(NC(=O)c4ccccc4Cl)c3)cc(=O)n2c1 | inactive |  |
| CC1CCCCN1CC(=O)N1CCCc2c1c(=O)oc1ccc(OCc3ccccc3)cc21 (stereo not given) | inactive |  |
| Cc1ccc2nc(COc3ccccc3NC(=O)Nc3ccc(F)c(Cl)c3)cc(=O)n2c1 | inactive |  |
| CCOc1ccc(NC(=O)CCc2c(C)nn(-c3ccc(N4CCCC4)nn3)c2C)cc1 | inactive |  |
| Cc1cccc(C(=O)Nc2ccc(S(=O)(=O)N3CCCCC3c3cccnc3)cc2)c1 (stereo not given) | inactive |  |
| O=C(CSc1cn(CC(=O)N2CCOCC2)c2ccccc12)Nc1ccccc1 | inactive |  |
| Oc1ccc(N=Nc2nccs2)c(O)c1 | 8.91 µM (active) |  |
| CC(=O)N1c2ccccc2CC1C(=O)N1CCN(c2ccc(F)cc2)CC1 (stereo not given) | inactive |  |
| COCCNC(=O)CSc1c(C)cnc2c1c(=O)n(C)c(=O)n2C | inactive |  |
| COc1ccc(OC)c(NC(=O)C2CCCN(S(=O)(=O)c3ccc4c(c3)CCCC(=O)N4)C2)c1 (stereo not given) | inactive |  |
| COC(=O)c1ccc(NC(=O)c2cccc3c2C(=O)N(C2CCCCC2)C3)cc1 | inactive |  |
| C/C(=N\NC(=O)c1ccc(CSc2nc(C)cc(C)n2)cc1)C1CCCCC1 | inactive |  |
| Fc1ccc(CN2CCc3nc(Nc4ccccc4)ncc3C2)cc1F | inactive |  |
| CCc1ccccc1NC(=O)CSc1nnc(-c2ccccc2)c(-c2ccccc2)n1 | inactive |  |
| COc1ccc(C2NC(=O)N(C)C3=C2C(=O)N(c2ccc(C(=O)O)cc2)C3)cc1 (stereo not given) | inactive |  |

| SMILES | Potency | activity change, negative = inhibition |
| --- | --- | --- |
| CCOC(=O)N1CCc2c(sc3c2c(=O)n(-c2ccc(CC)cc2)c(=O)n3C)C1 | inactive |  |
| O=c1[nH]c2cc(Br)ccc2n2cccc12 | inactive |  |
| COc1ccc(CCNC(=O)CCCCn2c(=O)c3ccccc3n(Cc3ccccc3)c2=O)cc1OC | inactive |  |
| CCC1CCCCN1Cc1c(O)ccc2c(=O)c(Oc3ccccc3Cl)c(C(F)(F)F)oc12 (stereo not given) | inactive |  |
| Oc1ccc2ccccc2c1N=Nc1nccs1 | 4.47 µM (active) |  |
| Cc1ccc(Cl)cc1NC(=O)/C(C#N)=C\c1cn(Cc2ccc(F)cc2)c2ccccc12 | inactive |  |
| CCc1nc2nc(C)cc(Nc3ccc(F)c(Cl)c3)n2n1 | inactive |  |
| Cc1cc2c(cc3c(SCc4cccc(Cl)c4)nnc(C)n32)o1 | inactive |  |
| CCOC(=O)c1c(NC(=O)/C=C/c2ccc(OC)cc2)sc2c1CCC(C)C2 (stereo not given) | inactive |  |
| O=C(/C(=C/c1cccc(Cl)c1)c1nc2ccccc2[nH]1)c1ccccc1 | 10 µM (active) |  |
| COc1ccc(Cn2c(C(=O)O)c(CNCCc3cccs3)c3ccc(OC)cc32)cc1 | inactive |  |
| CCN(CC(=O)Nc1ccc(Cl)c(S(=O)(=O)N(C)C)c1)Cc1nc2ccccc2c(=O)[nH]1 |  | 0.695% [at 0.307 µM] |
| COc1ccc(NC(=O)N2CCCn3nc(C)cc32)cc1OC | inactive |  |
| O=C(CNCc1ccc(Cl)cc1)Nc1cccc(C(=O)O)c1 | inactive |  |
| C/C(=N\NC(=O)c1ccc(C)cc1)C1C(=O)c2ccccc2C1=O | 4.47 µM (active) |  |
| CCOc1ccccc1NC(=O)C1CCCN(S(=O)(=O)c2cn(C)cn2)C1 (stereo not given) | inactive |  |
| COc1ccc(NC(=O)CN2CCCN(Cc3ccccc3)S2(=O)=O)cc1 | inactive |  |
| O=C(Cn1ncc2c3ccccc3n(Cc3ccccc3)c2c1=O)NC1CCCCCC1 | inactive |  |
| CC(C)N(Cc1ccccc1)C(=S)Nc1ccc(OC(F)F)cc1 | inactive |  |
| CCOc1ccc(N(Cc2ccccc2)C(=O)c2nc(SCC)ncc2Cl)cc1 | inactive |  |
| CCOc1cc(C2c3c(-c4ccc(Br)cc4)n[nH]c3C(=O)N2c2ccc(Cl)cc2)ccc1O (stereo not given) | inactive |  |
| COc1cccc(NC(=S)NC(=O)c2c(Cl)c(C)nn2C)c1 | inactive |  |

| SMILES | Potency | activity change, negative = inhibition |
| --- | --- | --- |
| CCOC(=O)c1ccc(NC(=O)c2ncn(-c3ccccc3)n2)cc1 | inactive |  |
| O=C(NCC(c1ccc2c(c1)OCO2)N1CCN(c2ccccc2)CC1)C(=O)Nc1ccccc1F (stereo not given) | inactive |  |
| COc1ccc(CNc2nc(-c3ccccc3)nn2C(=O)c2ccccc2OC)cc1 | inactive |  |
| Cc1ccccc1-c1nc2cc(NC(=O)c3cccc(OCCC(C)C)c3)ccc2o1 | inactive |  |
| Cc1ccc(-n2c(SCC(=O)Nc3cccc(F)c3)nc3c(oc4ccccc43)c2=O)cc1C | inactive |  |
| CN(CC(=O)NCCN1CCOCC1)S(=O)(=O)c1ccc(F)cc1 | inactive |  |
| CCCC1CCC(=NNC(=S)NCCc2ccccc2)CC1 (stereo not given) | 4.47 µM (active) |  |
| Cc1ccc(-n2c(=O)c3cccnc3n2CC(=O)Nc2ccccc2C(F)(F)F)cc1C | inactive |  |
| Cc1cccc(NC(=O)c2ccc(F)c(S(=O)(=O)N(C)C3CCCCC3)c2)c1 | inactive |  |
| CN(Cc1ccccc1)C(=O)c1cn(C)c2ccc(S(=O)(=O)N3CCCCC3)cc2c1=O | inactive |  |
| CCc1ccc(NC(=O)Cn2c(=O)n(CCC(=O)NCc3ccc4c(c3)OCO4)c(=O)c3ccccc32)cc1 | inactive |  |
| Clc1ccc(CSc2nncn3c2cc2occc23)cc1 | inactive |  |
| Fc1ccc(-c2nc(Nc3cccc(Cl)c3)nc3c2COc2ccccc2-3)cc1 | inactive |  |
| CCc1ccc(NC(=O)CSc2nc3c([nH]c4ccccc43)c(=O)n2-c2cccc(OC)c2)cc1 | inactive |  |
| CCN(CCCNC(=O)c1cc(Nc2ccc(OC)cc2)nc2ccccc12)c1cccc(C)c1 | inactive |  |
| O=C(Nc1ccc(Oc2ccccc2)cc1)C1CCN(S(=O)(=O)c2ccc(Cl)cc2)CC1 | inactive |  |
| CC(C)C12CN3CC(C(C)C)(CN(C1)C3c1ccc(OCc3ccccc3)cc1)C2=O (stereo not given) | inactive |  |
| O=C1/C(=C\c2ccc([N+](=O)[O-])cc2)CS(=O)(=O)C/C1=C/c1ccc([N+](=O)[O-])cc1 | 3.16 µM (active) |  |
| CCN1CCN(c2ncnc3c2cnn3-c2ccc(C)c(C)c2)CC1 | inactive |  |
| CCOc1ccc(N(Cc2ccccc2)C(=O)c2nc(S(C)(=O)=O)ncc2Cl)cc1 | 7.94 µM (active) |  |
| CCCCNC(=S)N/N=C1\CCCCc2ccccc21 | inactive |  |
